Bioassay records: PubChem, National Center for Advancing Translational Sciences (NCATS)
IL-1B inflam inh: qHTS for Inhibitors of Inflammasome Signaling: IL-1-beta AlphaLISA Primary Screen; THP-1 LPS/ATP IL-1B secretion, AlphaLISA, 16 h; stronger effect = lower value; activity change, % at 57.5 µM; actives 4.7% (n = 360,000); in the data active = activity change below about -50%; inconclusive = mostly about -30% to -49%
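Secreted IL-1B measured by AlphaLISA bead assay after 16 h compound exposure of THP-1 cells; compounds (final up to 57.5 uM) added 1 h before LPS (250 ng/mL) and ATP (1.25 mM) stimulation; lower signal means less secretion.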
DT40 TDP1 CPT: qHTS for Inhibitors of human tyrosyl-DNA phosphodiesterase 1 (TDP1): qHTS in cells in presence of CPT | Potency, µM (doses to about 46.2 µM), most hits filed as inhibitors | actives 12% (n = 420,000) | chicken DT40 Tdp1-/-;hTDP1 cells + 20 nM CPT, ATP luminescence, 48 h; note: nearly all actives have a fitted effect of over 55% in size
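Chicken DT40 Tdp1-/- cells stably complemented with human TDP1 were seeded at 400 cells/well in medium containing 20 nM camptothecin, exposed to pin-transferred compounds, and grown at 37 °C for at least 48 hr. Viability was read as ATP luminescence.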
DT40 TDP1 no CPT: qHTS for Inhibitors of human tyrosyl-DNA phosphodiesterase 1 (TDP1): qHTS in cells in absence of CPT. Potency, µM (titrated, usually from 46.2 µM), hits mostly inhibitors. DT40 Tdp1-/- hTDP1 cells, no CPT, ATP luminescence, 48 h. actives 15% (n = 420,000); note: nearly all actives have a fitted effect of over 55% in size
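Compound effects on proliferation are scored in DT40 Tdp1-/-;hTDP1 cells in the absence of CPT. ATP levels (CellTiter-Glo luminescence) are recorded after a ≥48 hr, 37 °C incubation.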
HT1080NT lethal: qHTS for induction of synthetic lethality in tumor cells producing 2HG: qHTS for the HT-1080-NT fibrosarcoma cell line | HT-1080-NT fibrosarcoma viability, CellTiter-Glo ATP luminescence, 48 h | actives 1.6% (n = 360,000) | Potency, µM (top dose mostly 46.1 µM), actives largely listed as cytotoxic;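 note: NT is the 2HG producing partner of a matched IDH1 knockdown line; nearly all actives have a fitted effect of over 55% in size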
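HT-1080-NT; 750 cells/well; 5% FBS RPMI; 48 h compound, 37 degrees C; CellTiter-Glo luminescence; curve fitting and curve-class assignment.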
HT1080 IDH1KD tx: qHTS for induction of synthetic lethality in tumor cells producing 2HG: qHTS for the HT-1080-IDH1KD cell line; HT-1080 IDH1 knockdown viability, ATP luminescence, 48 h; Potency, µM (series often up to 46.1 µM), hits mostly cytotoxic; actives 2% (n = 360,000)
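% activity derives from luminescence (CellTiter-Glo), normalised to DMSO and no-cell wells. HT-1080-IDH1KD cells, 750/well, had 48 h compound exposure at 37 °C.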
Each line names hits and unclear results; the compound was inactive in the other large screens. Only some compounds are listed: those with a hit (about 19% of all), similar ones and a draw of the others. Unless noted, calls come from the whole dose curve; as a rule, active = well fitted curve in the direction sought with a large enough effect; inconclusive = small, poorly fitted or top-dose-only effect, or another doubt; inactive = no such curve, though single readings can be large; an effect the other way counts as inactive or inconclusive.

COc1ccc(-c2nc(N3CCOCC3)nc3n[nH]c(N)c23)cc1	IL-1B inflam inh -70, DT40 TDP1 CPT 18µM, DT40 TDP1 no CPT 18µM, HT1080NT lethal inconclusive, HT1080 IDH1KD tx inconclusive
O=C(COc1ccc(F)cc1Br)NCc1nnc2ccccn12	none
CN(C)C(=O)CN1C(=O)NC(c2ccccc2)(c2ccccc2)C1=O	none
CC1(c2cc([N+](=O)[O-])cc([N+](=O)[O-])c2)CC(C)(C)N(C(=O)c2ccccc2)c2ccccc21 (configuration not stated)	DT40 TDP1 CPT 23µM, DT40 TDP1 no CPT 16µM
C=C1CCN([C@@H](Cc2ccccc2)C(=O)NCc2ccc(Cl)cc2)S(=O)(=O)c2ccccc21	DT40 TDP1 CPT inconclusive, DT40 TDP1 no CPT 21µM
COC(=O)C(CCSC)NC(=O)c1c(C)oc2ncn(CC(C)C)c(=O)c12 (configuration not stated)	DT40 TDP1 no CPT 13µM (no result: IL-1B inflam inh, HT1080NT lethal, HT1080 IDH1KD tx)
CCNC(=O)c1cc2c(c(-c3cccc(-c4ccccc4F)c3)n1)[C@H](CCO)N(C(=O)CC)C2	DT40 TDP1 CPT 7.3µM, DT40 TDP1 no CPT 5.8µM, HT1080NT lethal inconclusive, HT1080 IDH1KD tx inconclusive
COc1ccc(C2Nc3ccccc3-c3nnc(SC)nc3O2)cc1C (configuration not stated)	none (no result: IL-1B inflam inh, HT1080NT lethal, HT1080 IDH1KD tx)
CC(C(c1ccc2c(c1)OCO2)c1c(N)n(C)c(=O)n(C)c1=O)[N+](=O)[O-] (configuration not stated)	DT40 TDP1 CPT inconclusive, DT40 TDP1 no CPT 16µM
CCOC(=O)C1(Cc2cccc(Cl)c2)CCCN(C(=O)c2cccc(C)n2)C1 (configuration not stated)	DT40 TDP1 CPT inconclusive, DT40 TDP1 no CPT inconclusive
COc1cc(/C=C(\C#N)c2nc3ccccc3[nH]2)cc(Br)c1OCc1ccc(F)cc1	DT40 TDP1 CPT inconclusive, DT40 TDP1 no CPT inconclusive
c1ccc(-c2noc(-c3cccnc3NCc3ccco3)n2)cc1	DT40 TDP1 CPT inconclusive (no result: IL-1B inflam inh, HT1080NT lethal, HT1080 IDH1KD tx)
COc1cc(OC)c(NC(=S)Nc2cc(Cl)cc(Cl)c2)cc1Cl	IL-1B inflam inh -91, DT40 TDP1 CPT inconclusive, DT40 TDP1 no CPT inconclusive, HT1080NT lethal inconclusive, HT1080 IDH1KD tx inconclusive
COc1ccc(S(=O)(=O)NCCc2cn3ccsc3n2)cc1	none (no result: IL-1B inflam inh, HT1080NT lethal, HT1080 IDH1KD tx)
CN(C)S(=O)(=O)c1cccc(NC(=S)Nc2cccc3cnccc23)c1	DT40 TDP1 CPT 16.4µM, DT40 TDP1 no CPT 13µM
O=C(Oc1cccc(Nc2ncnc3ccccc23)c1)c1cccnc1	DT40 TDP1 CPT inconclusive
CCN1CCN(Cc2ccc(NC(=O)c3cc(NC(=O)c4cnnc5ccccc45)cc(OC)c3)cc2C(F)(F)F)CC1	DT40 TDP1 CPT 8.2µM, DT40 TDP1 no CPT 6.5µM, HT1080NT lethal inconclusive, HT1080 IDH1KD tx inconclusive
CN(C(=O)CSc1nc2ccc(NC(=O)c3cccs3)cc2s1)c1ccccc1	DT40 TDP1 CPT 23µM, DT40 TDP1 no CPT 16µM (no result: IL-1B inflam inh, HT1080NT lethal, HT1080 IDH1KD tx)
NC(=S)NN=C1CCCCCCCCC1	DT40 TDP1 CPT inconclusive, DT40 TDP1 no CPT inconclusive
Cc1cccc(Oc2nc3c(c(=O)n(C)c(=O)n3C)n2Cc2ccccc2)c1C	DT40 TDP1 no CPT inconclusive (no result: IL-1B inflam inh, HT1080NT lethal, HT1080 IDH1KD tx)
Oc1ccc(-c2[nH]ncc2-c2cnn(-c3ccccc3)c2)c(O)c1	none
COc1cccc(CN(C)C(=O)c2cc(COc3ccc4ncccc4c3)on2)c1	DT40 TDP1 CPT 3.26µM, DT40 TDP1 no CPT 2.91µM, HT1080NT lethal inconclusive
CCOC(=O)C/C(N)=N/N(C)c1ncc(C(F)(F)F)cc1Cl	DT40 TDP1 no CPT inconclusive
Cc1nn(Cc2ccccc2)c(C)c1NC(=O)CCCn1nc([N+](=O)[O-])c(Cl)c1C	none
O=C(CN1C(=O)C2C3C=CC(C4CC34)C2C1=O)Nc1cnc2ccccc2c1 (configuration not stated)	DT40 TDP1 CPT inconclusive, DT40 TDP1 no CPT inconclusive
CCOC(=O)[C@H]1[C@H]2COc3ccc(Br)cc3[C@@H]2N2C(=O)N(c3ccccc3)C(=O)[C@@]12C	DT40 TDP1 CPT 18µM
Cc1ccc(Oc2nnc(-c3ccccc3)c3ccccc23)cc1	DT40 TDP1 CPT 20.6µM, DT40 TDP1 no CPT inconclusive, HT1080NT lethal inconclusive, HT1080 IDH1KD tx inconclusive
COc1ccc(NC(=O)C2(C)Cc3c(-c4ccc(NC(C)=O)cc4)ccnc3O2)cn1 (configuration not stated)	IL-1B inflam inh inconclusive, DT40 TDP1 CPT 20.6µM, DT40 TDP1 no CPT inconclusive, HT1080NT lethal inconclusive, HT1080 IDH1KD tx inconclusive
CC(C)S(=O)(=O)N1CCN(c2ccnc3cc(Cl)ccc23)CC1	DT40 TDP1 CPT inconclusive, DT40 TDP1 no CPT inconclusive (no result: IL-1B inflam inh)
CC(C)Nc1ncnc2c1ncn2[C@H]1CN(Cc2ccc3c(c2)OCO3)C[C@@H](CO)O1	none
O=c1c(N2CCOCC2)c(N2CCOCC2)c1=O	none
Cc1coc(=N)n1CC(=O)c1ccc(Cl)cc1	none
CCn1nc(C)cc1C(=O)NC1CCCc2c1cnn2-c1ccc(C)c(C)c1 (configuration not stated)	DT40 TDP1 CPT inconclusive, DT40 TDP1 no CPT inconclusive, HT1080 IDH1KD tx inconclusive
N#Cc1ccsc1NC(=O)C1CC(=O)N(Cc2ccccc2)C1 (configuration not stated)	none
Cc1cc(C)c(C(N)=O)c(SCC(=O)c2ccc(Cl)cc2)n1	DT40 TDP1 CPT inconclusive, DT40 TDP1 no CPT inconclusive
O=C(Nc1ccc([N+](=O)[O-])cc1)Nc1ccc(Cl)cc1F	IL-1B inflam inh -93, DT40 TDP1 CPT 2.6µM, DT40 TDP1 no CPT 1.6µM
CS(=O)(=O)N1CCN(C(=O)C(Sc2ccccc2)c2ccccc2)CC1 (configuration not stated)	none
O=C(c1ccc(Cl)cc1)C1CCN(C(=S)Nc2ccccc2)CC1	DT40 TDP1 no CPT 16µM
COc1ccc2[nH]c(=O)c(CN(Cc3ccco3)C(c3nnnn3Cc3ccccc3)C(C)C)cc2c1 (configuration not stated)	DT40 TDP1 CPT 18µM, DT40 TDP1 no CPT 21µM
